# Screens as filed in PubChem BioAssay.
# PLK1 PBD inh: blocks phosphopeptide binding to human PLK1 polo-box domain | P53350 | Plk1 PBD binding of FITC phosphopeptide, fluorescence polarization | Potency, µM, for inactives: max response, negative = inhibition, hits mostly inhibitors | 360,000 tested, 2.8% active; further: potency means the concentration at half of the fitted maximal effect; series mostly up to about 57 µM; nearly all actives have a fitted effect of over 65% in size
# MmCpn inh: inhibitors of Methanococcus maripaludis chaperonin TRiC (MmCpn). purified Mm-Cpn ATPase, ADP Transcreener TR-FRET. Potency, µM (titrated, usually from 76.9 µM), inactives show top-dose activity, negative = inhibition, actives largely listed as inhibitors. 330,000 tested, 0.031% active. AID 504842; further: potency means the concentration at half of the fitted maximal effect; nearly all actives have a fitted effect of over 80% in size
#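 Measured: ADP formation by purified Mm-CPN. Conditions: 25 nM protein, 10 uM ATP, Tris pH 7.4 with Mg2+, K+ and DTT, 37°C for 30 min. Detection: Transcreener HTRF after 30 min at room temperature.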
# VDR inhibitor: blocks the human vitamin D receptor; P11473; VDR-SRC2-3 peptide fluorescence polarization, 2 h; Potency, µM, inactives show max response, negative = inhibition, most hits filed as inhibitors; 400,000 tested, 0.93% active; AID 504847; further: potency means the concentration at half of the fitted maximal effect
# Target sequence (P11473 whole entry, looked up): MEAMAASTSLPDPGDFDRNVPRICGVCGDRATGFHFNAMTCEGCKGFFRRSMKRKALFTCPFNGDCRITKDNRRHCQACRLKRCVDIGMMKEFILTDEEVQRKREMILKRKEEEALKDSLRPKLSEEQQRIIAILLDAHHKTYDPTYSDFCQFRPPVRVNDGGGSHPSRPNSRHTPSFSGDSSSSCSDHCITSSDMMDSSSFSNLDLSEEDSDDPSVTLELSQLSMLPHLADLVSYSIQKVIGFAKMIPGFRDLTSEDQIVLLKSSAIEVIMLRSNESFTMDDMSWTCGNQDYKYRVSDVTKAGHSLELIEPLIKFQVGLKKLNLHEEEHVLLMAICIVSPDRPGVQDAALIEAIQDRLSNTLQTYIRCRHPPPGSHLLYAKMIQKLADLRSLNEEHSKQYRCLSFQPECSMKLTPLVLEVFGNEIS
#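 Reagent solutions, kept cold and dark, are dispensed first; compounds are then pinned in at 23 nl, plates briefly spun, and incubated 2 h at ambient temperature. Inhibition of VDR–SRC2-3 peptide binding is read by fluorescence polarization.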
# Sfp PPTase inh: blocks B. subtilis Sfp PPTase activity | Potency, µM, inactives show largest response in the series, negative = inhibition, most hits filed as inhibitors | Biochemical Sfp PPTase activity, qHTS | Q9F4F7 | 310,000 tested, 3.5% active;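 further: the enzyme is Sfp with the accession as filed and its product quenches rhodamine fluorescence; potency means the concentration at half of the fitted maximal effect; 0% = enzyme reaction without inhibitor and -100% = no enzyme wells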
#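 Fluorescence-quenching assay: 15 nM Sfp-PPTase preincubated 15 min at room temperature with compound, then 5 uM rhodamine-CoA and 12.5 uM BHQ-2-labelled YbbR peptide added. Fluorescence (ex 525/em 598 nm) read at start and after 30 min; difference gives rate.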
# CCT modulator: changes cytosolic chaperonin activity; purified chaperonin ATPase assay, HTRF ADP detection, 30 min; activity change, % (concentration not given with the values), hits read low; 360,000 tested, 0.3% active; in the data active means activity change below about -30%
#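 TRiC at 40 or 20 nM final (batch-dependent) in 30 mM Tris pH 7.4, 100 mM KCl, 5 mM MgCl2, 1 mM DTT, with compound at single 76 uM and 10 uM ATP, 30 min at 37 deg C. ADP detected by HTRF Transcreener, 665/615 ratio.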
# G9a inh: inhibitors of human histone lysine methyltransferase G9a. Q96KQ7. G9a H3K9 monomethylation, AlphaScreen, 2 h. Potency, µM (top dose mostly 102 µM), without a hit: top-dose activity, negative = inhibition, usual class: inhibitors. 350,000 tested, 8.8% active; further: potency means the concentration at half of the fitted maximal effect; nearly all actives have a fitted effect of over 75% in size
# Target sequence (Q96KQ7 913-1193 limits assumed): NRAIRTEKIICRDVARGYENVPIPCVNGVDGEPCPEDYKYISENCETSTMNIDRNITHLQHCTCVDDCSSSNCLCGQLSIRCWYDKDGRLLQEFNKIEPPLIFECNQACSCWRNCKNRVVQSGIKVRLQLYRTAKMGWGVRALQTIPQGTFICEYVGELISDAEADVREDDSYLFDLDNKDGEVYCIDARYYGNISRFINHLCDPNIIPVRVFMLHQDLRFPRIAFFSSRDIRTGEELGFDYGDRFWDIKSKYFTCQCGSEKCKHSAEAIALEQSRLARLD
#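 Signal arises when biotinylated H3K9 peptide, once monomethylated, bridges streptavidin donor and antibody-captured acceptor beads. Enzyme at 20 nM was preincubated 15 min with test compounds; peptide 500 nM and SAM 20 uM then reacted for 2 h.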
# Numbers without * were called inactive; u = inconclusive; x = no result shown; ! = not active in a repeat; [ ] = another dose, or the depositor's remark. Only some compounds are listed: those with a hit (about 10% of all), similar ones and a draw of the others. Unless noted, the call rests on the fitted dose curve; in most records, active means well fitted curve in the direction sought with a large enough effect; inconclusive means small, poorly fitted or top-dose-only effect, or another doubt; inactive means no such curve, though single readings can be large; an effect the other way counts as inactive or inconclusive. Unless noted, on the % scale 0 is the no-effect control and ±100 the full control effect.
SMILES,PLK1 PBD inh,MmCpn inh,VDR inhibitor,Sfp PPTase inh,CCT modulator,G9a inh
CCCC(=O)N1c2ccccc2-c2nnc(SC)nc2OC1c1sccc1C (stereo not drawn),x,x,19%,x,x,u
O=C(O)Cc1sc(N/N=C\c2ccncc2)nc1-c1ccccc1,-30%,-2%,-16%,28µM*,-1,2µM*
COc1ccc(OC)c(C2Nc3c(Cl)ccc(C(=O)O)c3C3C=CCC32)c1 (stereo not drawn),u,-9%,6%,22µM*,-4,20µM*
Cc1ccc(-n2c(Cn3ncc4ccccc4c3=O)n[nH]c2=S)cc1,-3%,-3%,-12%,-11%,-1,7.9µM*
CC(=O)NC1=C(Nc2ccc(N(C)C)cc2)C(=O)c2ccccc2C1=O,-10%,-6%,50µM*,-14%,2,32µM*
COc1ccccc1C(=O)Nc1nnc(S(=O)(=O)N2CCCCCC2)s1,-11%,-2%,1%,6%,0,10µM*!
CCNC(=S)Nc1cc2oc3ccccc3c2cc1OC,-7%,-3%,-25%,26%,-3,25µM*
COc1ccc(C(=O)/C(Br)=C/C(=O)O)cc1,x,x,-5%,16%,x,u
COc1ccc(NS(=O)(=O)c2ccc(N3CCCCS3(=O)=O)cc2)cc1Cl,x,x,11%,x,x,20%[59 µM]
Cc1[nH]n(-c2ccccc2)c(=O)c1C(c1ccccc1[N+](=O)[O-])C(C#N)C#N (stereo not drawn),30µM*,0%,89µM*,5%,0,28µM*
COc1cccc(NC(=O)N2CCC(n3c(C)nc4cccnc43)CC2)c1,x,x,-1%,x,x,22%[59 µM]
O=C(c1cccc(F)c1)N1CCC2(CC1)CN(c1ncccn1)C2,x,x,-2%,-8%,x,12%[12.7 µM]
S=c1[nH]nc(-c2ccncc2)n1Cc1ccccc1,-6%,0%,9%,22%,-1,10µM*
O=C(Nc1ccc2c(c1)OCO2)C1CCN(Cc2cc3c(cc2O)OCO3)CC1,-24%,-1%,-18%,6%,1,32µM*
Nc1cc(S(=O)(=O)N2CCCCC2)ccc1N1CCCCC1,-1%,1%,-8%,x,-5,1%[12.7 µM]
Cc1ccc(SCC(=O)Nc2ccc(N3CCOCC3)cc2)c(C)c1,1%,0%,-3%,-5%,-2,0%
COC(=O)c1cccnc1Oc1ccccc1,-4%,3%,3%,11%,-3,u
C=CCn1c(C)cc(-c2csc(NC)n2)c1C,-8%,-1%,12%,25µM*,2,8.9µM*
CC1(C)Cc2ccccc2C2CC(O)C(=O)N21 (stereo not drawn),-17%,0%,-6%,u,3,22µM*
Cc1nc(S(=O)(=O)NC2CCCCC2)c(C#N)c(C)c1Cl,u,-2%,u,7%,-3,79µM*
COc1cc(-c2cccs2)cc(=O)c2c(C)oc(C)c12,-1%,-5%,11%,45µM*,-3,u
O=S(=O)(NCCCCCCc1ccccc1)c1cccc2c(Cl)cccc12,x,x,-7%,-16%,x,x
COc1ccc(Cc2noc(CN3CCCN(C4Cc5ccccc5C4)CC3)n2)cc1OC,-8%,1%,14%,0%,2,40µM*
O=C(Cn1c(=O)n(-c2ccc(Cl)cc2)c(=O)c2c3c(sc21)CCCCC3)Nc1cccc(Cl)c1,x,x,-6%,x,x,11%[59 µM]
CCOc1ccc(CCNC(=O)c2ccc(-n3c(C)cc4c3CCC(C)C4)cc2)cc1OCC (stereo not drawn),x,x,17%,x,x,-13%[59 µM]
SMILES,PLK1 PBD inh,MmCpn inh,VDR inhibitor,Sfp PPTase inh,CCT modulator,G9a inh
COc1ccc(-c2ccc(/C=C3\C(=O)N(c4ccccc4)N=C3c3ccccc3)o2)c([N+](=O)[O-])c1,u,2%,-6%,13%,-3,7.1µM*
CC1CCN(CCCCOc2ccccc2-c2ccccc2)CC1,-6%,-1%,-18%,u,-2,13µM*
COC(=O)NC(CC(C)=O)c1cccc(C(F)(F)F)c1 (stereo not drawn),x,x,x,6%,x,x
O=C(NCCCN1CCOCC1)c1cc2c(=O)[nH]c3ccccc3c2s1,-12%,2%,-3%,11%,0,26%[59 µM]
COC(=O)n1c(SC)nc2ccccc21,27µM*,-23%,-6%,-11%,1,-3%[0.0925 µM]
Cc1cc(C)n(CCO)c(=O)n1,-10%,0%,16%,9%,1,-7%[59 µM]
O=C1c2ccccc2C(=O)C1c1ccc(Cl)cc1,1%,-4%,-9%,17%,-1,45µM*
Cc1cccc(CSc2nnc(-c3ccco3)n2C)c1,-11%,0%,-3%,7%,-2,u
COc1ccc(/C=N/N2C(=O)CSC2=S)cc1Br,5%,-6%,-11%,x,0,2%[12.7 µM]
COc1cc(NS(=O)(=O)c2ccc(NC(=S)NC(=O)c3ccco3)cc2)ncn1,-7%,0%,-16%,-11%,-1,50µM*
CCc1ccccc1NC(=O)CN1C(=O)COc2ccc(S(=O)(=O)Nc3ccccc3)cc21,x,x,8%,x,x,-29%[59 µM]
C=CCn1c(SCc2csc(-c3ccc(C)cc3)n2)nnc1-c1ccccc1OC,-4%,-1%,2%,u,-1,32µM*
CC(=O)CC1OC(=O)C(Br)=C1NCc1ccccc1 (stereo not drawn),27µM*,1%,u,-10%,-3,35µM*
CC(=O)C1=C(O)C(=O)N(c2ccc(C(=O)O)cc2)C1c1ccccc1 (stereo not drawn),-11%,-4%,-11%,-4%,1,45µM*
Cc1cccc2c1-c1sc(C(=O)NCCCN3CCN(c4ccccc4F)CC3)cc1CO2,x,x,0%,x,x,1%[59 µM]
COc1cccc(N2CCN(c3ncnc4c3[nH]c3ccc(F)cc34)CC2C)c1 (stereo not drawn),-6%,-1%,1%,27%,0,18µM*
Cc1ccc(-c2c3c(=O)n(C)c(=O)n(C)c3cn2Cc2ccccc2)cc1,-27%,-1%,-17%,-13%,0,11µM*
COc1ccc(C(=O)[C@H]2[C@H]3C(=O)N(c4ccccc4)C(=O)[C@H]3C3C=CC=NN32)cc1 (stereo partly drawn),-5%,-18%,0%,u,-1,u
CC(=O)N1CCN(C(=O)c2ccc3c(c2)S(=O)(=O)c2ccccc2C3=O)CC1,1%,2%,22%,16%,-3,-1%
FC(F)(F)c1ccc(Cl)c(-n2c(-c3ccco3)n[nH]c2=S)c1,-13%,-6%,-15%,4%,-3,10µM*
Cc1ccccc1Nc1nc(NCc2ccco2)c2ccccc2n1,-12%,0%,12%,u,-2,u
CCCCC(=O)N/N=C/c1ccc(Sc2cccc3cccnc23)o1,-19%,1%,-14%,35µM*,-5,u
